From PubChem BioAssay (Tox21)
Unmarked numbers belong to inactive results. Results filed as inconclusive are left out. Where a call stands in place of a potency, no number is given. Calls of active or inactive are those of the source. Calls come from the whole dose curve; as a rule, active = well fitted activation curve with a large enough effect in the repeat runs; inconclusive = weak or mixed curves; inactive = flat fitted curve, though single readings scatter. Positions of bridges follow the written chain, without caps; N, C: chain ends. Where a SMILES comes first, the peptide text is derived from it. Non-standard residues stand in square brackets, D forms with d. Residues, ends and D or L forms follow the SMILES beside them. hArg = N=C(N)NCCCC[C@H](N)C(=O)O; Mpa = O=C(O)CCS

Assay: A CellTox Green Cytotoxicity Assay to monitor cytotoxicity in HEK293 cells - 32 hour (AID 1224881); note: nearly all actives have a fitted effect of over 40% in size
Conditions: CellTox Green fluorescence; series mostly up to 76.8 µM
How it was run: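 HEK293 cells, 600/well, were preincubated 5 hours and then exposed to compounds at 37 C for up to 40 hours. A cell-impermeant cyanine dye staining dead-cell DNA was read by fluorescence at 0, 8, 16, 24, 32 and 40 h time points.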
Potency is the fitted concentration of half-maximal effect.

| SMILES | Potency | cytotoxicity increase |
| --- | --- | --- |
| COc1ccc2c(c1)c1c3n2CCN(C)C3=NCC1 | inactive | – |
| Cn1c(=O)c2[nH]c(Br)nc2n(C)c1=O | inactive | – |
| CC(=O)C1C(=O)C=C(C)OC1=O (centres undefined) | inactive | – |
| CN(C)CCN(C)CCO | inactive | – |
| CC(C)C1OCCN1CCOC(=O)NCCCCCCNC(=O)OCCN1CCOC1C(C)C (centres undefined) | inactive | – |
| CC(=O)O[C@H]1C[C@@H]2CC[C@@]1(C)C2(C)C | inactive | – |
| CN1C[C@@H]2C[C@H]1CN2c1cc2c(cc1F)c(=O)c(C(=O)O)cn2C1CC1 | – | -7.04% [at 15.8 µM] |
| CC1(C)CC(OC(=O)CCCCCCCCC(=O)OC2CC(C)(C)NC(C)(C)C2)CC(C)(C)N1 | – | -5.67% [at 15.8 µM] |
| C=Cc1ccc(C(C)(C)C)cc1 | inactive | – |
| CCOc1ccccc1OCC1CNCCO1 (centres undefined) | inactive | – |
| N[C@@H](Cc1ccc(O)cc1)C(=O)O | – | 4.36% [at 6.97 µM] |
| O=C(CCCCC(=O)Nc1c(I)cc(I)c(C(=O)O)c1I)Nc1c(I)cc(I)c(C(=O)O)c1I | inactive | – |
| O=C1NC(c2ccccc2)(c2ccccc2)C(=O)N1COP(=O)(O)O | inactive | – |
| OCCN1CCOCC1 | inactive | – |
| CC(C)c1ccc(C=O)cc1 | inactive | – |
| COc1c2occc2c(OC)c2c(=O)cc(C)oc12 | inactive | – |
| CCCCOCCOC(=O)COc1ccc(Cl)cc1Cl | inactive | – |
| CCC(C(=O)OCCN1CCOC(c2ccccc2)C1C)c1ccccc1 (centres undefined) | inactive | – |
| C=C(C)[C@@H]1CC=C(C)CC1 | inactive | – |

| SMILES | Potency | cytotoxicity increase |
| --- | --- | --- |
| CC(=O)CC(=O)Nc1ccc(C)cc1C | inactive | – |
| c1ccc2cnccc2c1 | inactive | – |
| CN(C)CCOC(=O)C(c1ccccc1)C1(O)CCCC1 (centres undefined) | inactive | – |
| NCc1ccc(S(N)(=O)=O)cc1 | inactive | – |
| COc1cc(/C=C/C(N)=O)cc(OC)c1OC | inactive | – |
| NC(=O)[C@@H]1CSSCCC(=O)N[C@@H](CCCCN=C(N)N)C(=O)NCC(=O)N[C@@H](CC(=O)O)C(=O)N[C@@H](Cc2c[nH]c3ccccc23)C(=O)N2CCC[C@H]2C(=O)N1 ([Mpa][hArg]GDWPC-NH2; disulfide 1-7) | inactive | – |
| O=C1c2ccccc2C(=O)c2cc(Cl)ccc21 | – | -1.78% [at 6.97 µM] |
| Fc1ccccc1 | inactive | – |
| CC(C)(CO)C(O)C(=O)NCCCO (centres undefined) | inactive | – |
| CC(=O)c1cc(C)oc1C | inactive | – |
| COc1cc(OC)nc(O[C@H](C(=O)O)C(OC)(c2ccccc2)c2ccccc2)n1 | inactive | – |
| CCO | inactive | – |
| C=C(C)c1cccc(C(C)(C)N=C=O)c1 | inactive | – |
| C=CC/C=C/C | inactive | – |
| CCCCCCCCCOC(=O)CCCCC(=O)OCCCCCCC | 24.5 µM (active) | – |
| CC(=O)N[C@@H](CO)C(=O)N[C@@H](CC(=O)O)C(=O)N[C@@H](CCCCN)C(=O)N1CCC[C@H]1C(=O)O (Ac-SDKP-OH) | inactive | – |
| CCC/C=C(\C=O)CC | inactive | – |
| CC(C)OC(=O)CCC(=O)OC(C)C | inactive | – |

Assay: A CellTox Green Cytotoxicity Assay to monitor cytotoxicity in HepG2 cells - 0 hour (AID 1224882); note: nearly all actives have a fitted effect of over 35% in size
Conditions: CellTox Green fluorescence; series mostly up to 76.8 µM
How it was run: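 HepG2 cells, 600/well, preincubated 5 h with CellTox Green dye, then exposed to Tox21 compounds in DMSO at 37 C for up to 40 h. Dead-cell DNA fluorescence read at the indicated time point.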

| SMILES | Potency | cytotoxicity |
| --- | --- | --- |
| COc1ccc2c(c1)c1c3n2CCN(C)C3=NCC1 | inactive | – |
| Cn1c(=O)c2[nH]c(Br)nc2n(C)c1=O | inactive | – |
| CC(=O)C1C(=O)C=C(C)OC1=O (centres undefined) | inactive | – |
| CN(C)CCN(C)CCO | inactive | – |
| CC(C)C1OCCN1CCOC(=O)NCCCCCCNC(=O)OCCN1CCOC1C(C)C (centres undefined) | inactive | – |
| CC(=O)O[C@H]1C[C@@H]2CC[C@@]1(C)C2(C)C | inactive | – |
| CN1C[C@@H]2C[C@H]1CN2c1cc2c(cc1F)c(=O)c(C(=O)O)cn2C1CC1 | – | 2.16% [at 15.8 µM] |
| CC1(C)CC(OC(=O)CCCCCCCCC(=O)OC2CC(C)(C)NC(C)(C)C2)CC(C)(C)N1 | – | -7.52% [at 15.8 µM] |
| C=Cc1ccc(C(C)(C)C)cc1 | inactive | – |
| CCOc1ccccc1OCC1CNCCO1 (centres undefined) | inactive | – |
| N[C@@H](Cc1ccc(O)cc1)C(=O)O | – | 1.32% [at 6.97 µM] |
| O=C(CCCCC(=O)Nc1c(I)cc(I)c(C(=O)O)c1I)Nc1c(I)cc(I)c(C(=O)O)c1I | inactive | – |
| O=C1NC(c2ccccc2)(c2ccccc2)C(=O)N1COP(=O)(O)O | inactive | – |
| OCCN1CCOCC1 | inactive | – |
| CC(C)c1ccc(C=O)cc1 | inactive | – |
| COc1c2occc2c(OC)c2c(=O)cc(C)oc12 | inactive | – |
| CCCCOCCOC(=O)COc1ccc(Cl)cc1Cl | inactive | – |
| CCC(C(=O)OCCN1CCOC(c2ccccc2)C1C)c1ccccc1 (centres undefined) | inactive | – |
| C=C(C)[C@@H]1CC=C(C)CC1 | inactive | – |

| SMILES | Potency | cytotoxicity |
| --- | --- | --- |
| CC(=O)CC(=O)Nc1ccc(C)cc1C | inactive | – |
| c1ccc2cnccc2c1 | inactive | – |
| CN(C)CCOC(=O)C(c1ccccc1)C1(O)CCCC1 (centres undefined) | inactive | – |
| NCc1ccc(S(N)(=O)=O)cc1 | inactive | – |
| COc1cc(/C=C/C(N)=O)cc(OC)c1OC | inactive | – |
| NC(=O)[C@@H]1CSSCCC(=O)N[C@@H](CCCCN=C(N)N)C(=O)NCC(=O)N[C@@H](CC(=O)O)C(=O)N[C@@H](Cc2c[nH]c3ccccc23)C(=O)N2CCC[C@H]2C(=O)N1 ([Mpa][hArg]GDWPC-NH2; disulfide 1-7) | inactive | – |
| O=C1c2ccccc2C(=O)c2cc(Cl)ccc21 | – | 3.98% [at 6.97 µM] |
| Fc1ccccc1 | inactive | – |
| CC(C)(CO)C(O)C(=O)NCCCO (centres undefined) | inactive | – |
| CC(=O)c1cc(C)oc1C | inactive | – |
| COc1cc(OC)nc(O[C@H](C(=O)O)C(OC)(c2ccccc2)c2ccccc2)n1 | inactive | – |
| CCO | inactive | – |
| C=C(C)c1cccc(C(C)(C)N=C=O)c1 | inactive | – |
| C=CC/C=C/C | inactive | – |
| CCCCCCCCCOC(=O)CCCCC(=O)OCCCCCCC | 27.5 µM (active) | – |
| CC(=O)N[C@@H](CO)C(=O)N[C@@H](CC(=O)O)C(=O)N[C@@H](CCCCN)C(=O)N1CCC[C@H]1C(=O)O (Ac-SDKP-OH) | inactive | – |
| CCC/C=C(\C=O)CC | inactive | – |
| CC(C)OC(=O)CCC(=O)OC(C)C | inactive | – |
